Screens as filed in PubChem BioAssay.
B2AR arrestin ag: qHTS assay of beta-arrestin-biased ligands of beta2-adrenergic receptor: NCGC Sytravon Library Screen | HTLA Tango cells, beta-arrestin recruitment, luciferase luminescence, 18 h | Potency, µM (top dose mostly 46.1 µM), actives largely listed as activators | 44,000 tested, under 10 active | AID 1347077, 2019;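 further: potency means the concentration at half of the fitted maximal effect; 0% = DMSO and full agonism = EC100 isoproterenol or metaproterenol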
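Tango cells expressing recombinant beta2-AR and beta-arrestin were treated with compounds (up to 46 microM titration) in DMEM with 1% FBS for 18 hr at 37 degrees C. Beta-arrestin recruitment drove tTA-dependent luciferase, read by luminescence; curves were fitted and classed.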
GALK inh: qHTS Assay for Inhibitors of Human Galactokinase (GALK): NCGC Sytravon Library Screen. Potency, µM (top dose mostly 57.5 µM), for the others: at the top dose activity, negative = inhibition, most hits filed as inhibitors. recombinant GALK, Kinase-Glo ATP luminescence, 1 h. 44,000 tested, under 10 active;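 further: plate controls were full GALK reaction for no effect and reaction lacking GALK for full effect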
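5 nM GALK; 35 uM ATP; 100 uM D-galactose; 20 mM HEPES pH 8.0, 5 mM MgCl2, 60 mM NaCl, 1 mM DTT, 0.01% BSA; 1 h RT; Kinase-Glo Plus luminescence.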
HTT prom inh: Primary qHTS for Identification of Small Molecule Inhibitors of Huntingtin Promoter Activity. HEK293 HTT promoter firefly luciferase reporter, 24 h. Potency, µM (series often up to 57.5 µM), without a hit: at the top dose activity change, negative = inhibition, most hits filed as inhibitors. hit rate 0.93% among 48,000. AID 1508623, 2021; further: potency means the concentration at half of the fitted maximal effect; nearly all actives have a fitted effect of over 50% in size
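Firefly luciferase readout (Dual-Glo, 10 min RT) after 24 h, 37 °C compound exposure (final up to 57.5 uM) of HEK293 reporter cells cultured 24 h beforehand; PTC124 at 50 uM final as control inhibitor; activity scaled vehicle 0%, zero RLU -100%.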
DRV1 agonist: qHTS for Agonists of Human Resolvin D1 Receptor DRV1 | Probable G-protein coupled receptor 32 (Homo sapiens), O75388 | CHO-K1 GPR32 beta-arrestin PathHunter luminescence, 90 min; zero percent set by DMSO-only wells | activation, % at 76.9 µM | hit rate 2.5% among 48,000 | AID 1346428, 2018;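 active means activation of at least 60% and not above a set upper limit, about 1 call in 100 departs from these limits; inconclusive means activation of 40% to 60%, or above that upper limit; inactive means activation under 40%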; further: 0% is about no effect
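Step 1: seed CHO-K1 GPR32 beta-arrestin cells, 2,500/well, overnight at 37 °C. Step 2: add compounds, 90 min at 37 °C. Step 3: detection reagent, 1 h ambient, then luminescence.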
HTT-AS act: Primary qHTS for Identification of Small Molecule Activators of Huntingtin-Antisense Promoter Activity. Potency, µM (series often up to 57.5 µM), inactives show at the highest dose activity change, positive = activation, usual class: activators. AID 1508624, 2021. HEK293 HTT-AS promoter firefly luciferase reporter, 24 h; response scale: percent change from vehicle, -100% = no light. hit rate 0.24% among 48,000; further: potency means the concentration at half of the fitted maximal effect; nearly all actives have a fitted effect of over 55% in size
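HEK293 cells carrying firefly luciferase reporters were seeded at 2,500 per well in Opti-MEM and cultured for 24 h. They were then treated with compounds at up to 57.5 uM final for 24 h at 37 degrees C before Dual-Glo luminescence readout.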
TSG101-PTAP inh: qHTS Validation Assay for Inhibitors of HIV-1 Budding by Blocking the Interaction of PTAP/TSG101: Sytravon Library Screen; Tumor susceptibility gene 101 protein (Homo sapiens), Q99816; Potency, µM (top dose mostly 115 µM), usual class: inhibitors; 44,000 tested, under 10 active; Fluorescence polarization, FITC-PTAP peptide/Tsg101, 20 min; further: potency means the concentration at half of the fitted maximal effect; 0% is about no effect
Target sequence (Q99816 whole entry, looked up): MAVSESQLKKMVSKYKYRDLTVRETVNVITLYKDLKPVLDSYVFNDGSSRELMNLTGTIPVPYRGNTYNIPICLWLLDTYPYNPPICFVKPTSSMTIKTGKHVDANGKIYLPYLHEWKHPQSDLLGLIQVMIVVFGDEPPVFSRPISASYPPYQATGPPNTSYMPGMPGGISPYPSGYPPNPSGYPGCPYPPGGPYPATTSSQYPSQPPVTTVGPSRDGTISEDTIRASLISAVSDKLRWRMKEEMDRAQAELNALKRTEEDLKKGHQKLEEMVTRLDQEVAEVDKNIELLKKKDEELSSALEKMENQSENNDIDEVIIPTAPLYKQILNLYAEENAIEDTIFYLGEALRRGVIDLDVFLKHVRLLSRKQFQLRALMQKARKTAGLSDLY
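Fluorescence polarization: Tsg101 binding domain (10 uM final) in 10 mM HEPES pH 7.5, 0.15 M NaCl, 0.01% Tween 20, 3 mM EDTA, 0.1 mM TCEP; compounds pinned; FITC-PTAP peptide 50 nM final; 20 min, r.t.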
Active calls of the source: *; i = inactive; ? = inconclusive; / = not tested or not shown; ! = not active in a repeat. Rows were chosen to be rich in hits. Some 3.6% of all compounds tested hit in one or more screens of this group. Unless noted, the call rests on the fitted dose curve; in most records, active means well fitted curve in the direction sought with a large enough effect; inconclusive means small, poorly fitted or top-dose-only effect, or another doubt; inactive means no such curve, though single readings can be large; an effect the other way counts as inactive or inconclusive.

SMILES | B2AR arrestin ag | GALK inh | HTT prom inh | DRV1 agonist | HTT-AS act | TSG101-PTAP inh
Cc1coc2cc3oc(=O)c(CCC(=O)N4CCCCC4)c(C)c3cc12 | i | -0.6% | / | 106.8* | / | i
Cc1cccc(NC(=O)c2ccc(-c3ccccc3)s2)c1 | i | -0.9% | 44.6% | -9.4 | 25.4% | i
COC(=O)c1ccc2c(c1)N(CC(=O)Nc1cccc(C(F)(F)F)c1)C(=O)c1ccccc1S2 | i | -0.9% | -21.2% | 107.4* | -14.6% | i
COc1ccc(-c2cn3c(n2)sc2cc(C(=O)Nc4cc(OC)cc(OC)c4)ccc23)cc1 | i | -0.3% | ? | -4.8 | -17.4% | i
CC(=O)Nc1cccc(NC(=O)Cc2csc(COc3cccc(C)c3)n2)c1 | i | 6.2% | ? | 68.9* | -17.4% | i
O=C(Nc1nc(-c2ccc(Br)cc2)ns1)c1ccccc1F | i | -6.2% | -8.7% | 60.3* | -7.4% | i
O=C(Nc1ccc(Cl)cc1)c1cc(S(=O)(=O)N2CCCc3ccccc32)ccc1F | i | -0.3% | 25.1µM* | -23.3 | -45.6% | i
Cc1cccc(N2CCN(S(=O)(=O)c3cc(C(=O)Nc4ccc(Oc5ccccc5)cc4)ccc3F)CC2)c1C | i | 0.0% | ? | -1.0 | -30.3% | i
C[C@H](NC(=O)OC(C)(C)C)c1nnc(SCc2ccc(Cl)cc2Cl)o1 | i | 7.7% | ? | ? | -33.4% | i
C/C=C1\NC(=O)[C@H]2CSSCC/C=C/[C@H](CC(=O)N[C@H](C(C)C)C(=O)N2)OC(=O)C(C(C)C)NC1=O (stereo not given in full) | / | / | -88.9% | / | / | /
Cc1ccc(CCn2c3c(c4cc(Cl)ccc42)CN(C)CC3)cn1 | / | / | -3.0% | -4.7 | 2.1% | /
CN(c1ccccc1)S(=O)(=O)c1nnc(NC(=O)c2ccco2)s1 | i | 0.7% | 9.9% | 92.8* | -1.3% | i
Cn1ncc2c(NCc3ccccc3Cl)nc(NCCO)nc21 | i | 2.4% | -19.4% | 22.9 | -14.2% | i
COc1ccc(/C=C/C(=O)Nc2ccc(Cl)c(Cl)c2)cc1 | i | -2.9% | -19.3% | 67.6* | 24.3% | i
CCN1CCN(c2ccc(Nc3cc(N(C)C(=O)Nc4c(Cl)c(OC)cc(OC)c4Cl)ncn3)cc2)CC1 | / | / | 3.1% | / | 1.3% | /
Cc1c(CNCCCc2ccccc2)c(C(=O)O)c(C)n1Cc1ccc(Cl)cc1 | i | 6.6% | -25.2% | 94.9* | -17.8% | i
CCOC(=O)c1noc2ncn(CC(=O)Nc3ccccc3OC)c(=O)c12 | i | -0.6% | -1.6% | -4.0 | -9.0% | i
CC(=O)N1CCCc2cc(S(=O)(=O)N3CCCC(C(=O)N4CCN(c5ccccc5F)CC4)C3)ccc21 (stereo not given) | i | -0.1% | 10µM* | 40.9 | -34.2% | i
COc1cc(CN(C(=O)COc2ccc(Br)cc2)c2ccccn2)cc(OC)c1OC | i | 1.0% | 31.6µM* | -0.4 | -34.3% | i
O=c1onc2cnc3ccccc3n12 | / | / | / | 67.6* | / | /
Cc1cccc(N2CCN(c3ncnc4onc(C)c34)CC2C)c1 (stereo not given) | i | 0.9% | 12.6µM* | ? | -93.2% | i
COc1ccc(NS(=O)(=O)c2ccc3[nH]c4c(c3c2)CCCC4)c(OC)c1 | i | 0.6% | ? | 14.7 | -31.0% | i
